Experimental data published in the supplement of paper PMC10338343.
± gives the standard deviation.

What was measured:
[1] = test system: MILI (PIWIL2) piRISC loaded with L1MC piRNA (26 nt); experiment: pre-steady-state target cleavage rate (min^-1); guide: L1MC piRNA 5'p-UAACUAAAUACUAUGCAAGCUGUAGG; higher = faster piRNA-guided slicing of the target;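 note: 1 nM active piRISC with 0.1 nM target library at 33 °C single turnover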
Method in brief: (§1)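 A transcribed, DNA-blocked target RNA library […] was incubated at 33 °C for 0–8 or 0–960 min with 1 nM active affinity-purified piRISC carrying one synthetic guide, in HEPES–potassium acetate buffer with or without 500 nM GTSF1 partner protein. Uncleaved targets were then sequenced and normalised to depth and to weakly complementary targets. Data from three trials were pooled, with k3 capped at 0.0001 min^-1, and a burst-and-steady-state fit yielded the pre-steady-state cleavage rate.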

[2] = test system: EfPiwi piRISC loaded with L1MC piRNA (26 nt); experiment: pre-steady-state target cleavage rate (min^-1); auxiliary factor: 500 nM Ephydatia muelleri Gtsf1; guide: L1MC piRNA 5'p-UAACUAAAUACUAUGCAAGCUGUAGG; MIWI and MILI are mouse PIWI proteins and EfPiwi is from a freshwater sponge; tags in brackets are library labels; higher = faster piRNA-guided slicing of the target
Method in brief: as §1

[3] = auxiliary factor: 500 nM mouse GTSF1
[4] = auxiliary factor: none (no GTSF1)

Row | Sequence | pre-steady-state target cleavage rate [1, 3] | pre-steady-state target cleavage rate [1, 4] | pre-steady-state target cleavage rate [2]
1 | UCCUGGUACAGCUUGCAUAGUAUUUAGUCUA | 0.0602 ± 0.024 | 0.00783 ± 0.0041 | 0.00521 ± 0.0031
2 | UCCUGGAUCAGCUUGCAAAGUUUUUAGUUA | 0.00906 ± 0.0052 | 0.0042 ± 0.0022 | 0.00491 ± 0.0036
3 | UCCUCCUACAGUUGCAUAGUAUUUAGUUA | 0.255 ± 0.014 | 0.00612 ± 0.0019 | 0.0777 ± 0.021
4 | UCCUGGAUGUGCUGCAUAGUAUUUAGUUA | 0.0672 ± 0.009 | 0.00895 ± 0.0024 | 0.00571 ± 0.0034
5 | UCCUGGUACUGCUUGCUUAGUAUUUAGUUA | 0.197 ± 0.015 | 0.0115 ± 0.0025 | 0.00909 ± 0.0033
6 | UCCUGGAUGAGCGUUGCAUAGUAUUUAGUUA | 0.192 ± 0.017 | 0.00904 ± 0.0031 | 0.00582 ± 0.0034
7 | UCCUGGAUGACUUGCAUAGUAUUUAGUUA | 0.171 ± 0.014 | 0.004 ± 0.0027 | 0.0058 ± 0.0023
8 | UCCUGCUACAGCUUGCAUAAUAUUUAGUUA | 0.363 ± 0.034 | 0.00537 ± 0.0019 | 0.00444 ± 0.0021
9 | UCCUGGUACAGCAUGCAUAGUAUUUAGAUA | 0.137 ± 0.025 | 0.00437 ± 0.0029 | 0.00412 ± 0.0025
10 | UCCUGCUACAGUUGCAUAGUAUUUAGUUA | 0.256 ± 0.019 | 0.0103 ± 0.0022 | 0.0766 ± 0.022
11 | UCCUGGAUGAGCUUGGAUAGUAUUUAGUUA | 0.163 ± 0.011 | 0.00612 ± 0.0024 | 0.0043 ± 0.0033
12 | UCCUGGAACAGCUUCCAAAGUAUUUAGUUA | 0.137 ± 0.015 | 0.00525 ± 0.0018 | 0.00262 ± 0.0019
13 | UCCUGGAUGUGCUAUGCAUAGUAUUUAGUUA | 0.141 ± 0.018 | 0.0069 ± 0.0024 | 0.0103 ± 0.0036
14 | UCCUGGAACAGGUUGCUUAGUAUUUAGUUA | 0.253 ± 0.015 | 0.0109 ± 0.0031 | 0.00924 ± 0.0022
15 | UCCUGGUAGAGCUUGCAUAGUAUUAAGUUA | 0.207 ± 0.034 | 0.00672 ± 0.0026 | 0.00385 ± 0.0022
16 | UCCUGGAUGUGCUUUGCAUAGUAUUUAGUUA | 0.157 ± 0.016 | 0.0132 ± 0.0033 | 0.00805 ± 0.003
17 | UCCUGCAACAGCUUGCAUAGUAUUUAGUAA | 0.333 ± 0.031 | 0.00819 ± 0.0029 | 0.00572 ± 0.0023
18 | UCCUGGUACAGCAUGCAUAGUUUUUAGUUA | 0.038 ± 0.015 | 0.00749 ± 0.0033 | 0.0046 ± 0.0027
19 | UCCUGGAACAGCUCUGCAUAGUAUUUAGUUA | 0.268 ± 0.012 | 0.00871 ± 0.0031 | 0.0165 ± 0.005

Row | Sequence | pre-steady-state target cleavage rate [1, 3] | pre-steady-state target cleavage rate [1, 4] | pre-steady-state target cleavage rate [2]
20 | UCCUGGAUCAUCUUGCAUAGUAUUUAGUUA | 0.241 ± 0.014 | 0.00614 ± 0.002 | 0.101 ± 0.023
21 | UCCUGGAUGAGCUUGCAUAGUACUUUAGUUA | 0.0613 ± 0.0089 | 0.00632 ± 0.0026 | 0.00806 ± 0.003
22 | UCCUGGAUCAGCCUUGCAUAGUAUUUAGUUA | 0.249 ± 0.023 | 0.00595 ± 0.0023 | 0.0303 ± 0.0094
23 | UCCUCCUACAGCUUGCAUAGUGAUUUAGUUA | 0.0192 ± 0.0061 | 0.00528 ± 0.0024 | 0.00415 ± 0.0025
24 | UCCUGGAUGAGCUUGCAUAGUAUUUAGUGUA | 0.261 ± 0.041 | 0.00591 ± 0.0031 | 0.00866 ± 0.0031
25 | UCCUGGAUGUCCUUGCAUAGUAUUUGGUUA | 0.0891 ± 0.016 | 0.00707 ± 0.0022 | 0.00366 ± 0.0027
26 | UCCUGGAACUCCUUGCAUAGUAUUUAGUAA | 0.169 ± 0.02 | 0.00259 ± 0.0025 | 0.00371 ± 0.0017
27 | UCCUGGUACAGCAAGCAUAGUAUUUAGUUA | 0.232 ± 0.018 | 0.00852 ± 0.0027 | 0.00653 ± 0.0021
28 | UCCUCCUACAGCUUGCAUAGUAUUCAGUUA | 0.229 ± 0.034 | 0.00319 ± 0.0024 | 0.0063 ± 0.0029
29 | UCCUGGAUCAGCUUGCAAAGUAUUAAGUUA | 0.119 ± 0.011 | 0.00698 ± 0.0025 | 0.00373 ± 0.0026
30 | UCCUGGAACAGCUUGCAUUGUAAUUAGUUA | 0.184 ± 0.023 | 0.00389 ± 0.0028 | 0.00225 ± 0.0022
31 | UCCUGGAUCAGCUUGACAUAGUAUUUAGUUA | 0.171 ± 0.019 | 0.00343 ± 0.0024 | 0.014 ± 0.0043
32 | UCCUCCUACAGCUUGCAUAGUAAAUAGUUA | 0.201 ± 0.022 | 0.00285 ± 0.0028 | 0.00735 ± 0.0032
33 | UCCUGGAUGAGCUUGCAUAGUAUCUAGUUA | 0.131 ± 0.019 | 0.00451 ± 0.0026 | 0.00844 ± 0.003
34 | UCCUGGAACAGCAUGCAUACUAUUUAGUUA | 0.0727 ± 0.0093 | 0.00273 ± 0.0026 | 0.00762 ± 0.0026
35 | UCCUCCUACAGCUUGCUUAGUAUUUACUUA | 0.179 ± 0.02 | 0.00341 ± 0.0022 | 0.00381 ± 0.003
36 | UCCUGGAACACGCUUGCAUAGUAUUUAGUUA | 0.249 ± 0.025 | 0.0151 ± 0.0044 | 0.0331 ± 0.011
37 | UCCUCCUACAGCUUCAUAGUAUUUAGUUA | 0.238 ± 0.013 | 0.0049 ± 0.002 | 0.0399 ± 0.015
38 | UCCUGGUUCACCUUGCAUAGUAUUUAGUUA | 0.128 ± 0.022 | 0.00513 ± 0.0027 | 0.0052 ± 0.0033

Row | Sequence | pre-steady-state target cleavage rate [1, 3] | pre-steady-state target cleavage rate [1, 4] | pre-steady-state target cleavage rate [2]
39 | UCCUCCUACAGGUUGGAUAGUAUUUAGUUA | 0.205 ± 0.012 | 0.00699 ± 0.0018 | 0.0118 ± 0.0028
40 | UCCUGCUACUGCUUGCAUAGAAUUUAGUUA | 0.045 ± 0.0093 | 0.00256 ± 0.002 | 0.00563 ± 0.002
41 | UCCUGGAACUGCUUGCAUUGUAUUUAGUUA | 0.177 ± 0.015 | 0.00842 ± 0.0019 | 0.00574 ± 0.0019
42 | UCCUGGUAGAGCUUGCAAAGUAUUUAGUUA | 0.109 ± 0.0077 | 0.00935 ± 0.0029 | 0.0322 ± 0.0099
43 | UCCUCCUACAGCUUGCAUUGUAAUUAGUUA | 0.166 ± 0.013 | 0.00423 ± 0.0019 | 0.00753 ± 0.0034
44 | UCCUGGAAGAGCUUGCAUAGUAUAUAGUUA | 0.173 ± 0.019 | 0.00457 ± 0.0025 | 0.0114 ± 0.0044
45 | UCCUGGAUGAGGCUUGCAUAGUAUUUAGUUA | 0.186 ± 0.018 | 0.0125 ± 0.0036 | 0.0185 ± 0.0065
46 | UCCUCCUCAGCUUGCAUAGUAUUUAGUUA | 0.258 ± 0.015 | 0.00784 ± 0.0019 | 0.0735 ± 0.017
47 | UCCUGCUACAGCUUGCUUAGUAUUUAGUAA | 0.119 ± 0.015 | 0.00316 ± 0.0023 | 0.00437 ± 0.0017
48 | UCCUGGAUGAGCUUGCGUAGUAUUUAGUUA | 0.119 ± 0.016 | 0.0108 ± 0.0025 | 0.00425 ± 0.0038
49 | UCCUGGAUCAGCUUGCAUAGUUUUAAGUUA | 0.0366 ± 0.008 | 0.00531 ± 0.0024 | 0.00285 ± 0.0028
50 | UCCUCCUACAGCUUGCAUAGUAAUUUAGUUA | 0.199 ± 0.019 | 0.00674 ± 0.0025 | 0.00821 ± 0.0033
51 | UCCUCCUACCGCUUGCAUAGUAUUUAGUUA | 0.305 ± 0.015 | 0.0125 ± 0.003 | 0.0865 ± 0.023
52 | UCCUGCUACAGCUUGCAUAGUAUUUUGUUA | 0.168 ± 0.025 | 0.00464 ± 0.0019 | 0.00916 ± 0.0029
53 | UCCUCCAUGAGCUUGCAUAGUAUUUAGUUA | 0.279 ± 0.016 | 0.00711 ± 0.0021 | 0.0146 ± 0.004
54 | UCCUCCUUCAGCUUGCAUAGUAUUUAGUAA | 0.228 ± 0.021 | 0.00401 ± 0.0018 | 0.012 ± 0.005
55 | UCCUGGAUCAGCUUGCAUACUAUUUAGUUA | 0.0716 ± 0.011 | 0.0037 ± 0.0021 | 0.0114 ± 0.0021
56 | UCCUCCUACAGCUUGAAUAGUAUUUAGUUA | 0.283 ± 0.015 | 0.00723 ± 0.002 | 0.0651 ± 0.017
57 | UCCUGCUUCAGCUUGCAAAGUAUUUAGUUA | 0.122 ± 0.0063 | 0.00828 ± 0.0015 | 0.0683 ± 0.018
